Source: publication PMC5540273 (PLoS ONE, 2017)
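Further: KINOMEscan kinase panel screen.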

What follows are compounds tested on PIK3CD. Conditions: concentration: 1 μM, replicates: in singlicate; n = 1.
With `Cc1cccc(-c2nc(Nc3ccc4ncsc4c3)c3ccccc3n2)n1` [GW867588] the “%Inh” value was 30%.
In the case of `CCc1nc(-c2cccc(C)c2)c(-c2ccnc(NCc3ccccc3)c2)s1`, the “%Inh” value is reported as 0%.
In the case of `COc1cc2ncn(-c3cc(OCc4sccc4Cl)c(C(N)=O)s3)c2cc1OC` [GSK448459], the “%Inh” value is reported as 30%.
`Cc1c2ccc(N(C)c3ccnc(Nc4cccc(S(N)(=O)=O)c4)n3)cc2nn1Cc1ccccc1.Cl.Cl` [GW787226] was tested, and the “%Inh” value was 0%.
With `Nc1nc(-c2ccc3c(N)n[nH]c3c2)cc(N2CCCC2)n1` [GSK2227430] the “%Inh” value was 0%.
In the case of `COCCNC(=O)c1ccc(-c2cc(C(=O)NC3CC3)cc(F)c2C)cc1` [GW868318], the “%Inh” value is reported as 42%.
In the case of `COc1ccc(Nc2nccc(N3CCC(NC(=O)Nc4cc(C)ccc4C)C3)n2)cc1` (centres unmarked) [GSK1379741], the “%Inh” value is reported as 0%.
In the case of `COc1ccc(CNC(=O)NC2CCN(c3ccnc(Nc4ccc(OC)cc4)n3)C2)cc1` (centres unmarked) [GSK1379727], the “%Inh” value is reported as 26%.
In the case of `COc1ccc(Nc2ncc(C#N)c(Nc3ccccc3C(N)=O)n2)cc1N1CCN(C)CC1.Cl` [GSK1558669], the “%Inh” value is reported as 0%.
With `O=c1cc(N2CCOCC2)nc2n(Cc3cccc(C(F)(F)F)c3)ccn12` [GSK2297543] the “%Inh” value was 28%.
In the case of `NS(=O)(=O)c1cccc(-c2ccc3nccc(-c4cccc(S(N)(=O)=O)c4)c3c2)c1` [GW867253], the “%Inh” value is reported as 39%.
With `c1ccc(-c2cc(-c3c[nH]nc3-c3ccccn3)ccn2)cc1` [GW576604] the “%Inh” value was 0%.
For `Cc1nnc(-c2ccc(C)c(-c3ccc(C(=O)Nc4ccc(NS(C)(=O)=O)cc4)cc3)c2)o1` [GW702865], the “%Inh” value was 10%.
`N#Cc1ccc(-c2cc(-c3c[nH]nc3-c3ccccn3)ccn2)cc1` [GW693028] was tested, and the “%Inh” value was 0%.
In the case of `NS(=O)(=O)CCc1cccc(Nc2nccc(-c3c(-c4cccc(NC(=O)c5c(F)cccc5F)c4)nn4ccccc34)n2)c1` [GSK336735], the “%Inh” value is reported as 0%.
`Cc1ccc(C(=O)NCC(N)=O)cc1-n1c(C)cc(OCc2ccc(F)cc2F)c(Br)c1=O` was tested, and the “%Inh” value was 30%.
`O=C1Cc2cc(Nc3nc(NCc4cccc(S(=O)(=O)C(F)(F)F)c4)ncc3C(F)(F)F)ccc2N1` was tested, and the “%Inh” value was 13%.
With `Cl.Cl.Cl.Fc1ccc(-c2ncn(C3CCNCC3)c2-c2ccnc(Nc3ccccc3)n2)cc1` [SB-238039] the “%Inh” value was 0%.
`O=c1cc(N2CCOCC2)nc2n(Cc3cccc4ccccc34)ccn12` [GSK2333389] was tested, and the “%Inh” value was 89%.
In the case of `Fc1ccc(-c2ncn(CCCN3CCOCC3)c2-c2cccnc2)cc1` [SB-211743], the “%Inh” value is reported as 0%.
For `Cc1cccc(Cn2ccn3c(=O)cc(N4CCOCC4)nc23)c1` [GSK2297542], the “%Inh” value was 52%.
In the case of `COc1ccc(Nc2nccc(N3CCC(NC(=O)Nc4cccc(C(C)=O)c4)C3)n2)cc1` (centres unmarked) [GSK1379731], the “%Inh” value is reported as 0%.
In the case of `Cc1ccc(NC(=O)c2ccnc(N3CCN(C)CC3)c2)cc1-c1ccc(C(=O)NCC2CC2)cc1` [GW775604], the “%Inh” value is reported as 0%.
For `O=C(c1ccc(-c2cc(-c3c[nH]nc3-c3ccccn3)ccn2)cc1)N1CCOCC1` [GW812171], the “%Inh” value was 0%.
With `COC(=O)Nc1nc2cc(Oc3ccc(NC(=O)Nc4cc(F)ccc4F)cc3)ccc2[nH]1.Cl` [GW701424] the “%Inh” value was 0%.
In the case of `c1ccc(-c2n[nH]cc2-c2ccnc3ccccc23)nc1` [GW271431], the “%Inh” value is reported as 5%.
In the case of `CN1c2ccc(CNc3ccc(F)cc3)cc2-c2c(cnn2C)S1(=O)=O`, the “%Inh” value is reported as 0%.
For `CC(C)(C)n1cnc2c(N)ncnc21` [SKF-97359], the “%Inh” value was 0%.
With `Cc1nnc(-c2ccc3occ(-c4ccc(C(C)O)cc4)c3c2)o1` (centres unmarked) the “%Inh” value was 0%.
In the case of `Cc1nnc(-c2ccc3ncc(-c4ccc(S(C)=O)cc4)n3c2)o1` (centres unmarked), the “%Inh” value is reported as 0%.
`Nc1nccc(-c2c(-c3ccc(F)cc3)ncn2C2CCN(CC(F)(F)F)CC2)n1` [SB-236560] was tested, and the “%Inh” value was 0%.
With `O=c1cc(N2CCOCC2)nc2n(Cc3cccc(Cl)c3Cl)c(C3CC3)nn12` [GSK2358994] the “%Inh” value was 82%.
`O=C(NCCCN1CCOCC1)c1cccc(Nc2nccc(Nc3ccc(Oc4ccccc4)cc3)n2)c1` [GW663929] was tested, and the “%Inh” value was 7%.
`CSc1ccc(-c2cc3ncnc(SCC(=O)O)c3s2)cc1` was tested, and the “%Inh” value was 8%.
`CN(C(=O)c1ccc(-c2cc(-c3c[nH]nc3-c3ccccn3)ccn2)cc1)C1CCOCC1` [GW810083] was tested, and the “%Inh” value was 1%.
For `CCc1ccnc(/C=C/c2n[nH]c3cc(Sc4ccccc4C(=O)NC)ccc23)c1`, the “%Inh” value was 10%.

These compounds were tested on PIK3CG. Conditions: concentration: 1 μM, replicates: in singlicate; n = 1.
`Cc1cccc(-c2nc(Nc3ccc4ncsc4c3)c3ccccc3n2)n1` [GW867588] was tested, and the “%Inh” value was 0%.
With `CCc1nc(-c2cccc(C)c2)c(-c2ccnc(NCc3ccccc3)c2)s1` the “%Inh” value was 0%.
With `COc1cc2ncn(-c3cc(OCc4sccc4Cl)c(C(N)=O)s3)c2cc1OC` [GSK448459] the “%Inh” value was 35%.
With `Cc1c2ccc(N(C)c3ccnc(Nc4cccc(S(N)(=O)=O)c4)n3)cc2nn1Cc1ccccc1.Cl.Cl` [GW787226] the “%Inh” value was 0%.
For `Nc1nc(-c2ccc3c(N)n[nH]c3c2)cc(N2CCCC2)n1` [GSK2227430], the “%Inh” value was 0%.
For `COCCNC(=O)c1ccc(-c2cc(C(=O)NC3CC3)cc(F)c2C)cc1` [GW868318], the “%Inh” value was 29%.
With `COc1ccc(Nc2nccc(N3CCC(NC(=O)Nc4cc(C)ccc4C)C3)n2)cc1` (centres unmarked) [GSK1379741] the “%Inh” value was 0%.
For `COc1ccc(CNC(=O)NC2CCN(c3ccnc(Nc4ccc(OC)cc4)n3)C2)cc1` (centres unmarked) [GSK1379727], the “%Inh” value was 0%.
For `COc1ccc(Nc2ncc(C#N)c(Nc3ccccc3C(N)=O)n2)cc1N1CCN(C)CC1.Cl` [GSK1558669], the “%Inh” value was 0%.
`O=c1cc(N2CCOCC2)nc2n(Cc3cccc(C(F)(F)F)c3)ccn12` [GSK2297543] was tested, and the “%Inh” value was 8%.
`NS(=O)(=O)c1cccc(-c2ccc3nccc(-c4cccc(S(N)(=O)=O)c4)c3c2)c1` [GW867253] was tested, and the “%Inh” value was 88%.
For `c1ccc(-c2cc(-c3c[nH]nc3-c3ccccn3)ccn2)cc1` [GW576604], the “%Inh” value was 0%.
For `Cc1nnc(-c2ccc(C)c(-c3ccc(C(=O)Nc4ccc(NS(C)(=O)=O)cc4)cc3)c2)o1` [GW702865], the “%Inh” value was 0%.
For `N#Cc1ccc(-c2cc(-c3c[nH]nc3-c3ccccn3)ccn2)cc1` [GW693028], the “%Inh” value was 0%.
With `NS(=O)(=O)CCc1cccc(Nc2nccc(-c3c(-c4cccc(NC(=O)c5c(F)cccc5F)c4)nn4ccccc34)n2)c1` [GSK336735] the “%Inh” value was 0%.
For `Cc1ccc(C(=O)NCC(N)=O)cc1-n1c(C)cc(OCc2ccc(F)cc2F)c(Br)c1=O`, the “%Inh” value was 0%.
For `O=C1Cc2cc(Nc3nc(NCc4cccc(S(=O)(=O)C(F)(F)F)c4)ncc3C(F)(F)F)ccc2N1`, the “%Inh” value was 8%.
`O=c1cc(N2CCOCC2)nc2n(Cc3cccc4ccccc34)ccn12` [GSK2333389] was tested, and the “%Inh” value was 3%.
In the case of `Fc1ccc(-c2ncn(CCCN3CCOCC3)c2-c2cccnc2)cc1` [SB-211743], the “%Inh” value is reported as 0%.
`Cc1cccc(Cn2ccn3c(=O)cc(N4CCOCC4)nc23)c1` [GSK2297542] was tested, and the “%Inh” value was 10%.
In the case of `COc1ccc(Nc2nccc(N3CCC(NC(=O)Nc4cccc(C(C)=O)c4)C3)n2)cc1` (centres unmarked) [GSK1379731], the “%Inh” value is reported as 0%.
In the case of `Cc1ccc(NC(=O)c2ccnc(N3CCN(C)CC3)c2)cc1-c1ccc(C(=O)NCC2CC2)cc1` [GW775604], the “%Inh” value is reported as 0%.
For `O=C(c1ccc(-c2cc(-c3c[nH]nc3-c3ccccn3)ccn2)cc1)N1CCOCC1` [GW812171], the “%Inh” value was 0%.
With `COC(=O)Nc1nc2cc(Oc3ccc(NC(=O)Nc4cc(F)ccc4F)cc3)ccc2[nH]1.Cl` [GW701424] the “%Inh” value was 0%.
With `c1ccc(-c2n[nH]cc2-c2ccnc3ccccc23)nc1` [GW271431] the “%Inh” value was 0%.
In the case of `CN1c2ccc(CNc3ccc(F)cc3)cc2-c2c(cnn2C)S1(=O)=O`, the “%Inh” value is reported as 0%.
`CC(C)(C)n1cnc2c(N)ncnc21` [SKF-97359] was tested, and the “%Inh” value was 0%.
With `Cc1nnc(-c2ccc3occ(-c4ccc(C(C)O)cc4)c3c2)o1` (centres unmarked) the “%Inh” value was 25%.
With `Cc1nnc(-c2ccc3ncc(-c4ccc(S(C)=O)cc4)n3c2)o1` (centres unmarked) the “%Inh” value was 3%.
In the case of `Nc1nccc(-c2c(-c3ccc(F)cc3)ncn2C2CCN(CC(F)(F)F)CC2)n1` [SB-236560], the “%Inh” value is reported as 66%.
`O=c1cc(N2CCOCC2)nc2n(Cc3cccc(Cl)c3Cl)c(C3CC3)nn12` [GSK2358994] was tested, and the “%Inh” value was 45%.
For `O=C(NCCCN1CCOCC1)c1cccc(Nc2nccc(Nc3ccc(Oc4ccccc4)cc3)n2)c1` [GW663929], the “%Inh” value was 11%.
In the case of `CSc1ccc(-c2cc3ncnc(SCC(=O)O)c3s2)cc1`, the “%Inh” value is reported as 2%.
With `CN(C(=O)c1ccc(-c2cc(-c3c[nH]nc3-c3ccccn3)ccn2)cc1)C1CCOCC1` [GW810083] the “%Inh” value was 32%.
In the case of `CCc1ccnc(/C=C/c2n[nH]c3cc(Sc4ccccc4C(=O)NC)ccc23)c1`, the “%Inh” value is reported as 0%.
